Measurements as given in PubChem BioAssay AID1159580 (chemical genetic matrix, 2015).
Screen size: about 5,500 compounds; about 2,000 (36%) were called active. About 18% were inconclusive and are not listed. Cut-off read from the data, not from the text of the source: active = normalized growth mostly below about 0.91 (no sharp cut-off); inconclusive = no clear call, values can overlap the other calls; inactive = mostly above about 0.92. This is one part of the list.

Test: chemical genetic growth profiling, strain panel (AID 1159580);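 note: tested at 20 µM; growth read once vehicle control cultures reached saturation at 30 °C; 1 = growth at the plate median or of vehicle wells; lower values mean less growth of the strain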
Settings: growth OD
[1] = S. cerevisiae deletion strains, locus YAL040C, strain CLN3, stronger effect = lower value
[2] = S. cerevisiae deletion strains, locus YDR363W, strain ESC2, stronger effect = lower value
[3] = S. cerevisiae deletion strains, locus YER002W, strain NOP16, stronger effect = lower value
[4] = S. cerevisiae deletion strains, locus YMR307W, strain GAS1, stronger effect = lower value
[5] = S. cerevisiae deletion strains, locus YNL153C, strain GIM3, stronger effect = lower value
[6] = S. cerevisiae deletion strains, locus YNL175C, strain NOP13, stronger effect = lower value
[7] = S. cerevisiae deletion strains, locus YNL197C, strain WHI3, stronger effect = lower value
[8] = S. cerevisiae deletion strains, locus YNL224C, strain SQS1, stronger effect = lower value
[9] = S. cerevisiae deletion strains, locus YOR083W, strain WHI5 (second series), stronger effect = lower value
[10] = S. cerevisiae deletion strains, locus YPL055C, strain LGE1, stronger effect = lower value
[11] = S. cerevisiae deletion strains, locus YPL241C, strain CIN2, stronger effect = lower value
[12] = S. cerevisiae deletion strains, locus YAL013W, strain DEP1, stronger effect = lower value
[13] = S. cerevisiae deletion strains, locus YBR229C, strain ROT2, stronger effect = lower value
[14] = S. cerevisiae deletion strains, locus YDL101C, strain DUN1, stronger effect = lower value
[15] = S. cerevisiae deletion strains, locus YDL134C, strain PPH21, stronger effect = lower value
[16] = S. cerevisiae deletion strains, locus YDR150W, strain NUM1, stronger effect = lower value
[17] = S. cerevisiae deletion strains, locus YEL061C, strain CIN8, stronger effect = lower value
[18] = S. cerevisiae deletion strains, locus YGR078C, strain PAC10, stronger effect = lower value
[19] = S. cerevisiae deletion strains, locus YHR030C, strain SLT2, stronger effect = lower value
[20] = S. cerevisiae deletion strains, locus YHR087W, strain rtc3, stronger effect = lower value
[21] = S. cerevisiae deletion strains, locus YJL187C, strain SWE1, stronger effect = lower value
[22] = S. cerevisiae deletion strains, locus YJR043C, strain POL32, stronger effect = lower value
[23] = S. cerevisiae deletion strains, locus YJR075W, strain HOC1, stronger effect = lower value
[24] = S. cerevisiae deletion strains, locus YLR039C, strain RIC1, stronger effect = lower value
[25] = S. cerevisiae deletion strains, locus YLR058C, strain SHM2 (second series), stronger effect = lower value
[26] = S. cerevisiae deletion strains, locus YLR085C, strain ARP6, stronger effect = lower value
[27] = S. cerevisiae deletion strains, locus YLR262C, strain YPT6, stronger effect = lower value
[28] = S. cerevisiae deletion strains, locus YML094W, strain GIM5, stronger effect = lower value
[29] = S. cerevisiae deletion strains, locus YMR219W, strain ESC1, stronger effect = lower value
[30] = S. cerevisiae deletion strains, locus YMR263W, strain SAP30, stronger effect = lower value
[31] = S. cerevisiae deletion strains, locus YNL128W, strain TEP1, stronger effect = lower value
[32] = S. cerevisiae deletion strains, locus YNL298W, strain CLA4 (second series), stronger effect = lower value
[33] = S. cerevisiae deletion strains, locus YNL322C, strain KRE1, stronger effect = lower value
[34] = S. cerevisiae deletion strains, locus YNR030W, strain Alg12, stronger effect = lower value
[35] = S. cerevisiae deletion strains, locus YOL006C, strain TOP1, stronger effect = lower value
[36] = S. cerevisiae deletion strains, locus YPR135W, strain CTF4, stronger effect = lower value
[37] = S. cerevisiae deletion strains, locus YGR229C, strain SMI1, stronger effect = lower value
[38] = S. cerevisiae deletion strains, locus YKL190W, strain CNB1, stronger effect = lower value

Measured: normalized growth

N[C@@H](CCl)C(=O)O
inactive: [1] 0.98 | [2] 1.03 | [3] 0.99 | [4] 0.993 | [5] 1.05 | [6] 1.01 | [7] 1.03 | [8] 0.996 | [9] 1.01 | [10] 1.02 | [11] 1

CC(=O)c1cc2ccccc2oc1=O
inactive: [12] 1.02 | [13] 1.01 | [14] 0.961 | [15] 1.02 | [16] 0.94 | [17] 1.01 | [18] 0.986 | [19] 1 | [20] 1.03 | [21] 0.999 | [22] 0.999 | [23] 0.988 | [24] 1.05 | [25] 1.01 | [26] 1.08 | [27] 1 | [28] 1.02 | [29] 0.993 | [30] 1.02 | [31] 1.01 | [5] 1.01 | [32] 1.07 | [33] 0.99 | [34] 1.05 | [35] 1.02 | [10] 1.13 | [11] 1.03 | [36] 0.984 | S. cerevisiae strains, strain wild type, stronger effect = lower value 1.03

CC(=O)Nc1cc2ccccc2oc1=O
inactive: [12] 1 | [13] 1 | [14] 0.975 | [15] 1 | [16] 0.986 | [17] 1.02 | [18] 1.01 | [37] 0.997 | [19] 0.942 | [20] 0.988 | [22] 1.01 | [23] 0.997 | [38] 1 | [24] 1.06 | [25] 1.01 | [26] 1.01 | [27] 1.04 | [28] 0.997 | [29] 1 | [30] 0.996 | [4] 1.09 | [5] 0.984 | [32] 0.998 | [33] 1.01 | [34] 1 | [35] 0.958 | [10] 0.969 | [11] 0.985 | [36] 0.946

CC(=O)c1cc2cc(Br)ccc2oc1=O
inactive: [12] 0.987 | [13] 0.967 | [14] 0.998 | [16] 0.994 | [17] 0.975 | [18] 0.976 | [37] 0.994 | [19] 0.818 | [20] 0.96 | [21] 0.97 | [22] 0.984 | [23] 0.948 | [38] 0.992 | [25] 0.964 | [26] 0.936 | [28] 0.999 | [29] 0.96 | [30] 1 | [31] 1.01 | [5] 0.994 | [32] 0.983 | [33] 0.964 | [34] 0.97 | [10] 1.02 | [11] 0.964 | [36] 0.717
active: [24] 0.618 | [27] 0.628

CCCCCCCCCCCCCCCCOCC(COCC(F)(F)F)OP(=O)(O)OCO (stereo unspecified)
inactive: [12] 0.947 | [1] 1 | S. cerevisiae deletion strains, locus YCL061C, strain MRC1 (second series), stronger effect = lower value 0.987 | [2] 0.968 | [3] 0.995 | [23] 1.03 | [30] 1.02 | [6] 0.995 | [7] 1 | [8] 0.964 | [9] 0.988 | [11] 0.988
active: [37] 0.767 | [10] 0.881
